Assay results as given in PubChem BioAssay AID2557 (NMMLSC, 2010).
The whole screen tested about 330,000 compounds, of which about 650 (0.2%) were called active. No stated cut-off is given here; in the data, active means inhibition above about 50%; inactive means the rest. For the sample, actives were picked, then their nearest neighbours and some compounds at random.

The compounds below were run against Integrin alpha-4 (Homo sapiens) (UniProt P13612) (assay: VLA-4 integrin binding inhibitors – MLPCN library, flow cytometry, VLA-4 expressing cells, VLA-4 allosteric modulator project, primary screen (AID 2557)). Conditions: ligand binding flow cytometry, stronger effect = higher value, about 7 µM as worked out from the volumes in the protocol.
Sequence of Integrin alpha-4 (Homo sapiens) (P13612 whole entry, looked up): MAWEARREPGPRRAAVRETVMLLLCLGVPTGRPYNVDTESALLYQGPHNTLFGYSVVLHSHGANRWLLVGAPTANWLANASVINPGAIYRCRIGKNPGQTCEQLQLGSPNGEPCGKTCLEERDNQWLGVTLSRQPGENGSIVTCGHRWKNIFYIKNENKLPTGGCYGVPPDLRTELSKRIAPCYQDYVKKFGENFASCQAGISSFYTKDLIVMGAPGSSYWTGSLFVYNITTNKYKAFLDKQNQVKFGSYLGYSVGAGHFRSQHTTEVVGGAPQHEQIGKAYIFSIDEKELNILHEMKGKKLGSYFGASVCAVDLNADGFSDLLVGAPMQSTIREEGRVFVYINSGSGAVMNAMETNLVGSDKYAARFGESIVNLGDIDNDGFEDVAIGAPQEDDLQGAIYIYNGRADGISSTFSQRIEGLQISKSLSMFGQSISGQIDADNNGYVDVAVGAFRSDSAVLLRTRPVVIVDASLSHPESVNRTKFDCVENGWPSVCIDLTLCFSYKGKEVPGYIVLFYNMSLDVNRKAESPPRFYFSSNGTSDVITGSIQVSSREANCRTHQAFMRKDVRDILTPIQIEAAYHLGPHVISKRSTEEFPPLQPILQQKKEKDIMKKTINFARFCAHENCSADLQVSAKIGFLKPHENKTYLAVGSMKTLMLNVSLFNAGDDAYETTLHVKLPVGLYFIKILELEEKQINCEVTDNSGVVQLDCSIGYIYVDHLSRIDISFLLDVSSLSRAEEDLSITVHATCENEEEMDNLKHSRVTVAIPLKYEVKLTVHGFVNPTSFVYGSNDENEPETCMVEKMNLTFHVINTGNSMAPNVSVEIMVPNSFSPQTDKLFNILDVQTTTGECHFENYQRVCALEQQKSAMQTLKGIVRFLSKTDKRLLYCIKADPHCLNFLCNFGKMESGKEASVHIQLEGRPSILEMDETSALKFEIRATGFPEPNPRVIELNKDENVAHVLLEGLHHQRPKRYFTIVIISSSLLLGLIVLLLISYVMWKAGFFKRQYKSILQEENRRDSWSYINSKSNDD

SMILES	inhibition
Cc1nn(Cc2ccc(F)cc2)c(C)c1NC(=O)c1cccnc1Cl	12.2% (inactive)
Cc1ccc(NC(=O)OCc2cncs2)cc1	52.5% (active)
O=C(Nc1ccc(F)c(Cl)c1)C1CCN(S(=O)(=O)c2cccnc2)CC1	12.9% (inactive)
CCOC(=O)Nc1ccc(NC(=O)OCC)cc1	10.4% (inactive)
COc1ccc2c3c1O[C@H]1C[C@@H](O)C=C[C@@]31CCN(C)C2	13.3% (inactive)
O=C(CCS(=O)(=O)c1ccc(Br)cc1)NCCc1ccc(Cl)cc1	-4% (inactive)
Cn1c(=O)c2c(nc(N/N=C/c3cccs3)n2Cc2ccc(Br)cc2)n(C)c1=O	7.63% (inactive)
Cc1nn(Cc2ccc(Cl)c(Cl)c2)c(C)c1NC(=O)c1cc(C2CC2)on1	55% (active)
O=c1[nH]nc(SCCS(=O)(=O)c2ccc(F)cc2)n1-c1ccccc1C(F)(F)F	3.05% (inactive)
O=C(CN(C(=O)CNC(=O)c1cccs1)c1cccc(F)c1)NC1CCCCC1	5.25% (inactive)
O=C(COc1ccc(Cl)cc1)Nc1ccc2c(c1)OCO2	14.3% (inactive)
CCOC(=O)c1ccc(N2C(=O)CC(N3CCC(C(=O)OCC)CC3)C2=O)cc1 (stereo unspecified)	24.6% (inactive)
Cc1ccc(C2NC(=S)NC3=C2N2CCC3CC2)cc1 (stereo unspecified)	2.28% (inactive)
O=C(C1CCCO1)N1CCN(C(=S)NC2CC2)CC1 (stereo unspecified)	8.17% (inactive)
COc1ccccc1CNC(=O)Cn1cc2c(n1)CCCC2	-20.9% (inactive)
O=C(c1ccco1)N(Cc1nc2ccccc2c(=O)[nH]1)C1CCCC1	-4.47% (inactive)
Cc1cnc(NC(=O)CSc2nnc(C)s2)s1	58.3% (active)
COc1cccc(N2C(=O)CC(N3CCN(S(=O)(=O)c4ccccc4)CC3)C2=O)c1 (stereo unspecified)	12.7% (inactive)
CCOC(=O)N1CCC(c2cc(=O)n(-c3ccccc3)[nH]2)CC1	-1.65% (inactive)
Cc1ccc(NC(=O)Nc2cccnc2)cc1	2.64% (inactive)
Fc1cc(Br)ccc1NC(=S)Nc1cccnc1	12.9% (inactive)
C=CC(COCc1ccccc1)N(CC(=O)OC)S(=O)(=O)c1cc(Br)ccc1OC (stereo unspecified)	0.47% (inactive)
COc1ccc(N=C2SC(C(=O)Nc3ccc(F)cc3)CC(=O)N2C)cc1 (stereo unspecified)	5.98% (inactive)
CCOC(=O)c1ccc(N2C(=O)CC(N3CC(C)OC(C)C3)C2=O)cc1 (stereo unspecified)	108% (active)
COCCN1C(=O)C(=O)/C(=C(/O)c2ccc(S(=O)(=O)N3CCCCC3)cc2)C1c1ccc(OC)c(OC)c1 (stereo unspecified)	-2.1% (inactive)
Cn1cc(CN2CCC(C(O)CCc3ccccc3)CC2)c(-c2ccccc2F)n1 (stereo unspecified)	-11.7% (inactive)
